This note sets out measurements from PubChem BioAssay.

Calls of active or inactive are those of the source. Unless noted, the rule behind the calls is not given here.

Assay [1] in a line: anti-His antibody binders, primary screen, artefact control for SMM control protein annotation, biochemical, small-molecule microarray, 635 nm fluorescence (AID 1128).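 Note: score merges feature fluorescence with signal-to-noise for each printed compound spot.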 As to conditions: anti-His Alexa647 antibody binding, higher = more signal.
In assay [2] the test system is Human papillomavirus type 1a E7 protein (residues 1-88). The assay is described as follows: HPV1a E7 small-molecule binders, primary screen, biochemical, small-molecule microarray, residues 1-88, 635 nm (AID 1129). As to conditions: small-molecule microarray binding, fluorescence 635 nm; higher = more signal.
The target in assay [3] is Focal adhesion kinase 1 (Homo sapiens) (UniProt Q05397). The assay is described as follows: small-molecule microarray binders of FAK, primary screen, biochemical, 635/667 nm fluorescence, BSA, DTT (AID 1130).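 Note: composite of spot emission at 667 nm and signal to noise over triplicate slides.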 As to conditions: PTK2 binding, 635 nm fluorescence, higher = more signal.
Chain of Focal adhesion kinase 1 (Homo sapiens) (Q05397 whole entry, looked up): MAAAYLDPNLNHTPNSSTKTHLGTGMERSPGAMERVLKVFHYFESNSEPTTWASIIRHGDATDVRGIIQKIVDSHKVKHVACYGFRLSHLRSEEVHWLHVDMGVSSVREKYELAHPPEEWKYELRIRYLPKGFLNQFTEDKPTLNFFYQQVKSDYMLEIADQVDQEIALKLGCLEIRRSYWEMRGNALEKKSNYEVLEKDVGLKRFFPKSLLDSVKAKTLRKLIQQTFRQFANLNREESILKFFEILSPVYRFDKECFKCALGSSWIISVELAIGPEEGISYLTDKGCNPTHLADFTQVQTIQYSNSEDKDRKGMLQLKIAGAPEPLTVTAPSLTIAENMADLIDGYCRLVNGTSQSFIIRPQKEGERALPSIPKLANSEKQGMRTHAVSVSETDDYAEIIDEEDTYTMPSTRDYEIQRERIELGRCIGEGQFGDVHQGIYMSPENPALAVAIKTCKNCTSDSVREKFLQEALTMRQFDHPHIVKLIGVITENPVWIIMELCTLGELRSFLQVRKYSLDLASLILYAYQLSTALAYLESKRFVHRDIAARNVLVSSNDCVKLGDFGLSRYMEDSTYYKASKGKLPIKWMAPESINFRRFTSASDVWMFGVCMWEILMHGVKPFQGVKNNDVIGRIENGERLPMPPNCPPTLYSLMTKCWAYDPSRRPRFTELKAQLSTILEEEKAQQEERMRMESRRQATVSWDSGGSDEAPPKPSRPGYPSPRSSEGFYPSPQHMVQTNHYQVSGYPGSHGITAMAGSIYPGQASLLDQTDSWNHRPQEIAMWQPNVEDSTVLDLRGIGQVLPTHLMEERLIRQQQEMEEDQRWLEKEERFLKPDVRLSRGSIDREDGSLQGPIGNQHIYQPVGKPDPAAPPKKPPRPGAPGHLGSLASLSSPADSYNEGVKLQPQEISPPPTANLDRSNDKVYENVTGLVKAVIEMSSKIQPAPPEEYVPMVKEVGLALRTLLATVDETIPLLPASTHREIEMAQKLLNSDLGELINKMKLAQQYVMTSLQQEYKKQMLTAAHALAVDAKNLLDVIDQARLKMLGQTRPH
For assay [4], the system named is Fibrinogen (Alexa647-labelled). The assay is described as follows: fibrinogen binders on compound microarrays, profiling panel, artefact control for SMM control-protein annotation, biochemical, small-molecule microarray, 635/667 nm fluorescence (AID 1131).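 Note: z-score merges 667 nm fluorescence with per-spot signal-to-noise over triplicate slides.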 The note with it: fibrinogen-A647 binding fluorescence, higher = more signal.
In assay [5] the target is Follistatin (Homo sapiens) (UniProt P19883). Briefly: follistatin binders on small-molecule microarrays, primary screen, biochemical, small-molecule microarray, 635/667 nm fluorescence (AID 1132). The note with it: FST binding, 635 nm fluorescence, higher = more signal.
Chain of Follistatin (Homo sapiens) (P19883 whole entry, looked up): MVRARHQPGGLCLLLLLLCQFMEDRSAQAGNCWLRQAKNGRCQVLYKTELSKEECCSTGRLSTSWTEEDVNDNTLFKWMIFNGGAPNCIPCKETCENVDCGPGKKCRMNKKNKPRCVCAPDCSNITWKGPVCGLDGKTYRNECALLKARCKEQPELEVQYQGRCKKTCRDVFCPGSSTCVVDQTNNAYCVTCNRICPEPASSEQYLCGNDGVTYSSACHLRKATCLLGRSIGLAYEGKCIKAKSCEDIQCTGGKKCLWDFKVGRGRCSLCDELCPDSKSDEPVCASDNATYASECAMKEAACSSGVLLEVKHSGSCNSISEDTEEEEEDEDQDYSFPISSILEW
Assay [6] addresses Fibroblast growth factor 2 (Homo sapiens) (UniProt P09038). Briefly: FGF2 binders on small-molecule microarrays, primary screen, biochemical, small-molecule microarray, 635/667 nm fluorescence (AID 1133). The note with it: small-molecule microarray binding, FGF2, fluorescence 635/667; higher = more signal.
Assay [7] is described as follows: mitochondrial membrane potential change in A549 cells, profiling panel, cell-based, JC-1 fluorescence, basal, 24 h, 100 nL (AID 1138).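 Note: A549 lung adenocarcinoma cells under basal conditions with no added stimulus; test concentration not given here.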 The note with it: higher = more signal.
The next assay has as its system Lefty1. Briefly: Lefty1 binders on small-molecule microarrays, primary screen, biochemical, small-molecule microarray, 635/667 nm fluorescence (AID 1139). As to conditions: small-molecule microarray binding, fluorescence 635/667; higher = more signal.
The test system of assay [8] is wheat germ agglutinin (Triticum aestivum), Alexa647-labelled. Briefly: wheat germ agglutinin binders on compound microarrays, profiling panel, artefact control for SMM control-protein annotation, biochemical, small-molecule microarray, 635/667 nm fluorescence (AID 1140).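 Note: score merges 667 nm feature emission with signal to noise over triplicate slides.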 As to conditions: WGA-A647 binding, 635 nm fluorescence, higher = more signal.
For assay [9], the target named is Luciferin 4-monooxygenase (Photinus pyralis) (UniProt P08659). Briefly: firefly luciferase enzyme inhibitors, primary screen, biochemical, luminescence, purified enzyme, 2006 set (AID 1141).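 Note: cell-free assay with purified firefly luciferase at 100 ng per well in PBS; test concentration not given here.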 As to conditions: SteadyGlo luminescence, 30 min, higher = more signal, called active from +8 up or from −8 down.
Chain of Luciferin 4-monooxygenase (Photinus pyralis) (P08659 whole entry, looked up): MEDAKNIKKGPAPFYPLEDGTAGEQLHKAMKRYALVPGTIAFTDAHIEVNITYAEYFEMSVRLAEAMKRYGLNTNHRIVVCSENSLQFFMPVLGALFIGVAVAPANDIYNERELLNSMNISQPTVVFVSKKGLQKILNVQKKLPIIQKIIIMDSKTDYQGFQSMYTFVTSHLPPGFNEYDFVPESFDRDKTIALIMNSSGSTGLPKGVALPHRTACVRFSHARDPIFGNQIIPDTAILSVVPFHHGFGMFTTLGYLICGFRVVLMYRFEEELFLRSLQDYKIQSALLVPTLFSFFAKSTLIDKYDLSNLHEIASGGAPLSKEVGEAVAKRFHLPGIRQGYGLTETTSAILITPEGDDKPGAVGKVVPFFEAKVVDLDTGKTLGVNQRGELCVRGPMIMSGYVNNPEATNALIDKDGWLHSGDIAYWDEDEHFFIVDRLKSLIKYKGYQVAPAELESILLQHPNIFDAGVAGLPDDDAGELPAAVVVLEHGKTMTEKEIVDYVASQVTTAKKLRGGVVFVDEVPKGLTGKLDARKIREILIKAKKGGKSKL
Assay [10] concerns Wnt5a (protein binding on small-molecule microarray). Briefly: Wnt5a binders on small-molecule microarray, primary screen, biophysical, 635/667 nm fluorescence (AID 1142).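 Note: fluorescence read at 667 nm with signal to noise per printed feature.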 As to conditions: 635 nm fluorescence, higher = more signal.
The nature of assay [11]: cell viability in Huh7 cells, primary screen, cytotoxicity control for HCV replication inhibitor project, CellTiter-Glo luminescence, basal, 48 h (AID 1143).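 Note: Huh7 hepatoma cells carrying a hepatitis C replication reporter with no stimulus; test concentration not given here.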 As to conditions: Huh7 HCV replicon, higher = more signal, called active from +8 up or from −8 down. A general note: In ATP-based viability assays light output follows the ATP content of the culture.
Assay [12] can be described thus: P. aeruginosa biofilm formation inhibitors, primary screen, PAO1 strain, BacTiter-Glo luminescence, LB-PBS (AID 1144). The note with it: 12 h, higher = more signal.
A short description of assay [13]: CREB reporter modulators without forskolin, primary screen, cell-based, PC12, CRE-LacZ reporter, unstimulated (AID 1145). As to conditions: no forskolin, luminescence, 4.5 h, higher = more signal, called active from +8 up or from −8 down.
Assay [14] can be described thus: CREB reporter modulators under forskolin, primary screen, cell-based, PC12, CRE-LacZ reporter, forskolin-stimulated (AID 1146).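 Note: PC12 cells with 6xCRE LacZ reporter stimulated by forskolin 10 µM; beta-galactosidase reporter signal reflecting CREB driven transcription.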 As to conditions: luminescence, 4.5 h, higher = more signal, called active from +8 up or from −8 down.
Assay [15] concerns the target Streptavidin (Streptomyces avidinii) (UniProt P22629). Briefly: streptavidin binders on small-molecule microarray, primary screen, artefact control for SMM compound annotation, biophysical, 635/667 nm fluorescence (AID 1147).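 Note: signal reflects streptavidin binding to arrayed compounds as a control protein.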 As to conditions: streptavidin binding, higher = more signal.
Assay [16] is described as follows: small-molecule binders of probe aInhba, primary screen, biochemical, small-molecule microarray, 635/667 nm fluorescence (AID 1148).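 Note: score merges 667nm spot fluorescence with signal-to-noise for antibody binding to printed compounds.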 As to conditions: higher = more signal.
Assay [17] deals with Torsin-1A (Homo sapiens) (UniProt O14656). Briefly: torsin A binders from cell lysate, primary screen, small-molecule microarray, wild-type, 635/667 nm (AID 1149). As to conditions: COS7 hTOR1A-WT lysate, 635 nm fluorescence, higher = more signal.
Chain of Torsin-1A (Homo sapiens) (O14656 whole entry, looked up): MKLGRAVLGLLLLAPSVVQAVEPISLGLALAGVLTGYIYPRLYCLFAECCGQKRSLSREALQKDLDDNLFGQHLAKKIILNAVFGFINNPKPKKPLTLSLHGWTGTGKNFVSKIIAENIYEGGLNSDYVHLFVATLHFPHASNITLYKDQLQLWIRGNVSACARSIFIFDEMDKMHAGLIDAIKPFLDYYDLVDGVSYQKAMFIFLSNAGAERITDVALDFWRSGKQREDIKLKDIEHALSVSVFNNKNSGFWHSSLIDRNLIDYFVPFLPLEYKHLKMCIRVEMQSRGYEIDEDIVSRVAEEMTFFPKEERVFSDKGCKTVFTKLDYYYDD
Assay [18] shares this target. The assay is described as follows: small-molecule binders of mutant TOR1A in lysate, primary screen, cell lysate, small-molecule microarray, COS7 lysate, 635/667 nm fluorescence (AID 1150).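 Note: score pools 667 nm emission and signal to noise measuring lysate protein binding.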 As to conditions: COS7 hTOR1A mutant lysate, 635 nm fluorescence, higher = more signal.
In assay [19] the test system is Sonic hedgehog protein (Shh). The assay is described as follows: small-molecule binders of Shh protein, primary screen, biochemical, small-molecule microarray, 635/667 nm fluorescence (AID 1151).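 Note: Shh protein binding to compounds spotted on small-molecule microarray slides; score combines spot fluorescence intensity with signal-to-noise across triplicate slides.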 As to conditions: small-molecule microarray binding, 635 nm fluorescence; higher = more signal.

Chain of Streptavidin (Streptomyces avidinii) (P22629 whole entry, looked up): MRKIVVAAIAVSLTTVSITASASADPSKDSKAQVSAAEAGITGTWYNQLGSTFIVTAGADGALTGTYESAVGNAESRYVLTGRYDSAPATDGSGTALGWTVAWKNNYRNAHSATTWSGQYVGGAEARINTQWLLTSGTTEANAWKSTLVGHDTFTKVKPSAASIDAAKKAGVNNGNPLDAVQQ
Chain of Fibroblast growth factor 2 (Homo sapiens) (P09038 whole entry, looked up): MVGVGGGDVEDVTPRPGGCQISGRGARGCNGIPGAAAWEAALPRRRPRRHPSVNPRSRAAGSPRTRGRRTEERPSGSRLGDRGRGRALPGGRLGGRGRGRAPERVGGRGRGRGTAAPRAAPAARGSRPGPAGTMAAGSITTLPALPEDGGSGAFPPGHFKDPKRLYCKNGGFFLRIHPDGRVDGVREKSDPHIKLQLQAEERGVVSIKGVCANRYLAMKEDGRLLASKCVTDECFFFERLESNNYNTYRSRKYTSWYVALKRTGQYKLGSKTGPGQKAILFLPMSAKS

As for `COc1ccc([Si](C)(C)[C@@H]2[C@@H](CCn3cc([C@H](O)c4ccccc4)nn3)O[C@]3(C(=O)N(C)c4ccccc43)[C@H]2C)cc1`, the composite z-score in [1] was 0.214; in assay [2], 0.991; in assay [3] it was 0.227; in [4] it was -0.892; in [5] it was 0.0274; in assay [6], 0.283. Further, the composite z-score in the assay with Lefty1 is 0.57; in [8] it was 0.0783; in assay [10] it was 0.0302; in assay [15] it was -0.0794; in [16] it was -0.0465; in the assay with Torsin-1A (Homo sapiens) [17], -0.507. Further, the composite z-score with Torsin-1A (Homo sapiens) [18] was -0.0593; in assay [19], -0.103. Further, the z-score in assay [7] is -0.0374; in assay [9] it was 0.431 (inactive); in [11] it was -3.85 (inactive); in [12], 0.317 (inactive); in assay [13], 1.72 (inactive); in assay [14] it was -1.26 (inactive).
Turning to `C=CCNC(=O)[C@H]1[C@@H]2C(=O)O[C@@H](c3ccccc3)[C@@H](c3ccccc3)N2[C@@H](c2ccc(O)cc2)[C@]12C(=O)Nc1ccc(C#Cc3ccc(OC)cc3)cc12`, the composite z-score was found to be 0.194 in assay [1]; 1.22 in assay [2]; 0.403 in assay [3]; 0.789 in assay [4]; 1.16 in assay [5]; 1.13 in assay [6]. Moreover, the composite z-score in the assay with Lefty1 was 0.597; in [8], 0.278; in assay [10], 0.555; in [15], 0.252; in assay [16], -0.0523; with Torsin-1A (Homo sapiens) [17], 0.11. Besides, the values for the composite z-score (in the assay with Torsin-1A (Homo sapiens) [18]; in [19]) were 0.117 and 0.667, respectively. The z-score is -0.769 in [7]; 0.153 (inactive) in [9]; -3.44 (inactive) in assay [11]; -0.182 (inactive) in [12]; -0.141 (inactive) in assay [13]; 0.468 (inactive) in assay [14].
Take `[N-]=[N+]=NCc1ccccc1[C@@H]1OC(c2ccc(OCCCO)cc2)=N[C@]1(Cc1ccccc1N=[N+]=[N-])C(N)=O`: the composite z-score is 1.81 in [1]; 1.26 in assay [2]; 0.73 in assay [3]; 1.01 in assay [4]; 1.28 in assay [5]; 0.853 in [6]. The composite z-score is -0.173 with Lefty1; 1.31 in [8]; 0.138 in assay [10]; 2.16 in assay [15]; 0.32 in assay [16]; 0.571 with Torsin-1A (Homo sapiens) [17]. Also, the values for the composite z-score (with Torsin-1A (Homo sapiens) [18]; in assay [19]) were 0.373 and -0.349, respectively. Moreover, the z-score in [7] is 0.737; in assay [9], -3.4 (inactive); in assay [11], -1.91 (inactive); in assay [12] it was -0.089 (inactive); in assay [13], -0.128 (inactive); in assay [14] it was 0.15 (inactive).
As for `C=C(COC)C(=O)CC[C@@H](OC(=O)c1ccccc1-c1ccccc1C(=O)O)c1ccc(CO)o1`, the composite z-score in assay [1] was 1.73; in assay [2], 0.339; in assay [3] it was 0.0109; in assay [4], -0.363; in assay [5], 1.05; in assay [6] it was 1.81. The composite z-score in the assay on Lefty1 is 1.56; in assay [8], -0.407; in assay [10] it was 1.24; in assay [15], -0.517; in assay [16], -0.188; in the assay with Torsin-1A (Homo sapiens) [17] it was 1.67. The composite z-score came out at 0.404 in the assay with Torsin-1A (Homo sapiens) [18] and 1.91 in assay [19]. The z-score in assay [7] was -0.789; in assay [9], -3.78 (inactive); in [11], -7.58 (inactive); in [12] it was 0.164 (inactive); in assay [13], 8.29 (active); in [14], 5.1 (inactive).
`Cc1ccc(C(C)CC(O)C2C=CC3C(=O)NC(=O)C3N2Nc2ccccn2)o1` (stereo not given): the composite z-score is 1.17 in assay [1]; -0.722 in [2]; -0.121 in assay [3]; -0.633 in [4]; 0.709 in assay [5]; 0.243 in assay [6]. Also, the composite z-score with Lefty1 was 0.643; in assay [8], -0.0217; in assay [10], -0.0405; in assay [15], -0.585; in assay [16], 0.0797; with Torsin-1A (Homo sapiens) [17] it was 0.81. The results for the composite z-score (in the assay with Torsin-1A (Homo sapiens) [18]; in assay [19]) were 0.282 and 0.452, respectively. Also, the z-score in assay [7] was 0.839; in [9], -2.19 (inactive); in assay [11], 1.2 (inactive); in assay [12], -1.31 (inactive); in assay [13], -0.712 (inactive); in [14], -0.364 (inactive).
